Assay [1] in a line: NCI Yeast Anticancer Drug Screen. Data for the rad50 strain (AID 155).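 Further: 0% = growth of vehicle-only cultures of the same strain.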 Particulars: S. cerevisiae rad50 strain growth inhibition, active compounds read high. An outline of the steps:
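Readout: growth inhibition relative to vehicle-treated cultures. Compound exposure was carried out in a genetically defined yeast strain deficient in DNA damage repair.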

Assay [2] is described as follows: NCI Yeast Anticancer Drug Screen. Data for the mec2-1 strain (AID 157). The conditions noted are these: S. cerevisiae mec2-1 strain, active compounds read high. An outline of the steps: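 Each compound was tested on mec2-1 yeast, a strain altered in DNA damage repair or cell cycle control. Growth inhibition is reported relative to vehicle.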
Assay [3] can be described thus: NCI Yeast Anticancer Drug Screen. Data for the sgs1 mgt1 strain (AID 161).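 Further: 0% = growth of cultures given vehicle only.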 The conditions noted are these: S. cerevisiae sgs1 mgt1 strain, active compounds read high. A digest of the protocol: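 Read-out: growth inhibition vs vehicle controls. Cells: mutant yeast strain deficient in DNA damage repair.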
A short description of assay [4]: NCI Yeast Anticancer Drug Screen. Data for the cln2 rad14 strain (AID 165).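 Further: 0% = growth equal to vehicle treated cultures.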 The conditions noted are these: S. cerevisiae cln2 rad14 strain, active compounds read high. An outline of the steps: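 Test compounds were added to cln2 rad14 yeast cultures; inhibition of growth was then determined by comparison with vehicle treatment.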
Assay [5] in a line: NCI Yeast Anticancer Drug Screen. Data for the bub3 strain (AID 167). The conditions noted are these: S. cerevisiae bub3 mutant strain, active compounds read high. An outline of the steps:
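Readout: yeast growth inhibition, expressed relative to vehicle-only wells. The test organism is a mutant strain from a panel with lesions in DNA repair or checkpoint genes.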

Assay [6] can be described thus: NCI Yeast Anticancer Drug Screen. Data for the mlh1 rad18 strain (AID 175). The conditions noted are these: S. cerevisiae mlh1 rad18 strain growth inhibition, active compounds read high. A digest of the protocol: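 Inhibition values reflect reduced growth of mutant yeast versus vehicle-treated controls following compound exposure; the mutations affect DNA damage repair.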

Setting [7] is: at 5.0 µM (retest, dose inferred, filed as 0.5).
Setting [8] is: at 50.0 µM (retest, dose inferred, filed as 5.0).

About 79,000 compounds went through this panel and 15% of them were active in at least one assay; those are over-represented in the sample as a whole. Values without a mark were called inactive. Calls of active or inactive are those of the source. No stated cut-off is given here; in the data, active means growth inhibition above about 70%; inactive means the rest.

On to `CC(O)c1c2ccccc2cc2ccccc12` (configuration not stated), for which the growth inhibition was -17% in assay [1] (setting [7]); 72% (active) in assay [1] (setting [8]); 84.4% (active) in assay [1] (at 50.0 µM); -7% in assay [2] (setting [7]); 58% in assay [2] (setting [8]); 39.3% in assay [2] (at 50.0 µM). Besides, the growth inhibition in assay [3] (setting [7]) is 1%; in assay [3] (setting [8]), 72% (active); in assay [3] (at 50.0 µM), 37.6%; in assay [4] (setting [7]), -32%; in assay [4] (setting [8]), 50%; in assay [4] (at 50.0 µM), 16.8%. Moreover, the growth inhibition in assay [5] (setting [7]) was -1%; in assay [5] (setting [8]), 81% (active); in assay [5] (at 50.0 µM), 50.5%; in assay [6] (setting [7]) it was -13%; in assay [6] (setting [8]), 85% (active); in assay [6] (at 50.0 µM) it was 78.8% (active).

For the compound `N#Cc1c2c(c(N=[N+]=[N-])n3c1nc1ccccc13)CCCC2`, the growth inhibition was 47% in assay [1] (setting [7]); 95% (active) in assay [1] (setting [8]); 87.2% (active) in assay [1] (at 50.0 µM); 36% in assay [2] (setting [7]); 98% (active) in assay [2] (setting [8]); 92.3% (active) in assay [2] (at 50.0 µM). The growth inhibition in assay [3] (setting [7]) is 45%; in assay [3] (setting [8]), 99% (active); in assay [3] (at 50.0 µM) it was 91.5% (active); in assay [4] (setting [7]) it was 28%; in assay [4] (setting [8]) it was 97% (active); in assay [4] (at 50.0 µM) it was 90% (active). Besides, the growth inhibition was 43% in assay [5] (setting [7]); 95% (active) in assay [5] (setting [8]); 90.9% (active) in assay [5] (at 50.0 µM); 50% in assay [6] (setting [7]); 98% (active) in assay [6] (setting [8]); 89.7% (active) in assay [6] (at 50.0 µM).

`CCCCCCCCCCCCCCCCP(=O)([O-])OCC[N+](C)(C)C`: the growth inhibition in assay [1] (setting [7]) is -34%; in assay [1] (setting [8]), 99% (active); in assay [1] (at 50.0 µM), 80.8% (active); in assay [2] (setting [7]), -32%; in assay [2] (setting [8]), 99% (active); in assay [2] (at 50.0 µM) it was 87.3% (active). The growth inhibition in assay [3] (setting [7]) is 0%; in assay [3] (setting [8]) it was 99% (active); in assay [3] (at 50.0 µM), 89.2% (active); in assay [4] (setting [7]), -27%; in assay [4] (setting [8]), 99% (active); in assay [4] (at 50.0 µM), 89.5% (active). Also, the growth inhibition in assay [5] (setting [7]) is -32%; in assay [5] (setting [8]), 98% (active); in assay [5] (at 50.0 µM), 88.5% (active); in assay [6] (setting [7]), -26%; in assay [6] (setting [8]), 98% (active); in assay [6] (at 50.0 µM), 91.5% (active).

As for `Cc1c(C)c(C)c(C(=O)c2ccccc2C(=O)NCCSC(C)(C)C)c(C)c1C`, the growth inhibition was 42% in assay [1] (setting [7]); 49% in assay [1] (setting [8]); 82.6% (active) in assay [1] (at 50.0 µM); 45% in assay [2] (setting [7]); 60% in assay [2] (setting [8]); 67.6% in assay [2] (at 50.0 µM). Moreover, the growth inhibition in assay [3] (setting [7]) is -15%; in assay [3] (setting [8]), -31%; in assay [3] (at 50.0 µM) it was 83.3% (active); in assay [4] (setting [7]), 53%; in assay [4] (setting [8]), 41%; in assay [4] (at 50.0 µM), 76.6% (active). In addition, the growth inhibition in assay [5] (setting [7]) was 44%; in assay [5] (setting [8]) it was 33%; in assay [5] (at 50.0 µM) it was 82.4% (active); in assay [6] (setting [7]) it was 47%; in assay [6] (setting [8]), 55%; in assay [6] (at 50.0 µM) it was 84.3% (active).

In the case of `CS(=O)c1cc(=O)c2ccccc2s1` (configuration not stated), the growth inhibition was 6% in assay [1] (setting [7]); 85% (active) in assay [1] (setting [8]); 98.2% (active) in assay [1] (at 50.0 µM); -4% in assay [2] (setting [7]); 73% (active) in assay [2] (setting [8]); 98.9% (active) in assay [2] (at 50.0 µM). Further, the growth inhibition in assay [3] (setting [7]) was 19%; in assay [3] (setting [8]), 67%; in assay [3] (at 50.0 µM) it was 99.3% (active); in assay [4] (setting [7]), 10%; in assay [4] (setting [8]), 60%; in assay [4] (at 50.0 µM), 84.4% (active). In addition, the growth inhibition in assay [5] (setting [7]) is 0%; in assay [5] (setting [8]) it was 95% (active); in assay [5] (at 50.0 µM), 96.2% (active); in assay [6] (setting [7]), 14%; in assay [6] (setting [8]), 88% (active); in assay [6] (at 50.0 µM), 99% (active).

As to `CCCCCCCCCCNC(=O)CBr`, the growth inhibition in assay [1] (setting [7]) is 2%; in assay [1] (setting [8]), 99% (active); in assay [1] (at 50.0 µM), 83.7% (active); in assay [2] (setting [7]), -2%; in assay [2] (setting [8]), 100% (active); in assay [2] (at 50.0 µM), 64.8%. Besides, the growth inhibition in assay [3] (setting [7]) was -3%; in assay [3] (setting [8]), 99% (active); in assay [3] (at 50.0 µM), -1.3%; in assay [4] (setting [7]), 5%; in assay [4] (setting [8]), 100% (active); in assay [4] (at 50.0 µM) it was 18.9%. Also, the growth inhibition is 14% in assay [5] (setting [7]); 99% (active) in assay [5] (setting [8]); 97.8% (active) in assay [5] (at 50.0 µM); 6% in assay [6] (setting [7]); 99% (active) in assay [6] (setting [8]); 94% (active) in assay [6] (at 50.0 µM).

As for `O=C(c1ccc(Cl)cc1)C1OC12C(=O)Nc1c(Cl)cc(Cl)cc12` (configuration not stated), the growth inhibition is 1% in assay [1] (setting [7]); 99% (active) in assay [1] (setting [8]); 99.2% (active) in assay [1] (at 50.0 µM); 3% in assay [2] (setting [7]); 99% (active) in assay [2] (setting [8]); 99.2% (active) in assay [2] (at 50.0 µM). Further, the growth inhibition is 22% in assay [3] (setting [7]); 99% (active) in assay [3] (setting [8]); 99.2% (active) in assay [3] (at 50.0 µM); 5% in assay [4] (setting [7]); 99% (active) in assay [4] (setting [8]); 99.1% (active) in assay [4] (at 50.0 µM). Further, the growth inhibition in assay [5] (setting [7]) is -1%; in assay [5] (setting [8]), 99% (active); in assay [5] (at 50.0 µM) it was 99.2% (active); in assay [6] (setting [7]), 4%; in assay [6] (setting [8]), 99% (active); in assay [6] (at 50.0 µM), 98.5% (active).

`C=C1C(O)C2(O)OCC34C(CC5C(C)=CC(=O)C(O)C5(C)C23)OC(=O)C(OC(=O)C/C=C/CCCCCCCC)C14` (configuration not stated): the growth inhibition was 85% (active) in assay [1] (setting [7]); 98% (active) in assay [1] (setting [8]); 92.2% (active) in assay [1] (at 50.0 µM); 87% (active) in assay [2] (setting [7]); 99% (active) in assay [2] (setting [8]); 93% (active) in assay [2] (at 50.0 µM). Further, the growth inhibition in assay [3] (setting [7]) is 75% (active); in assay [3] (setting [8]), 99% (active); in assay [3] (at 50.0 µM), 92.8% (active); in assay [4] (setting [7]) it was 87% (active); in assay [4] (setting [8]) it was 99% (active); in assay [4] (at 50.0 µM) it was 92% (active). Further, the growth inhibition in assay [5] (setting [7]) was 84% (active); in assay [5] (setting [8]), 99% (active); in assay [5] (at 50.0 µM), 91.5% (active); in assay [6] (setting [7]) it was 93% (active); in assay [6] (setting [8]), 99% (active); in assay [6] (at 50.0 µM), 90.7% (active).

Regarding `N#Cc1ccccc1[N+](=O)[O-]`, the growth inhibition in assay [1] (setting [7]) is 16%; in assay [1] (setting [8]), 95% (active); in assay [1] (at 50.0 µM), 67.5%; in assay [2] (setting [7]), 1%; in assay [2] (setting [8]), 58%; in assay [2] (at 50.0 µM) it was 20.4%. The growth inhibition is 3% in assay [3] (setting [7]); 63% in assay [3] (setting [8]); 59.8% in assay [3] (at 50.0 µM); -1% in assay [4] (setting [7]); 25% in assay [4] (setting [8]); 0.35% in assay [4] (at 50.0 µM). Moreover, the growth inhibition was -3% in assay [5] (setting [7]); 54% in assay [5] (setting [8]); 61.4% in assay [5] (at 50.0 µM); 4% in assay [6] (setting [7]); 93% (active) in assay [6] (setting [8]); 79.5% (active) in assay [6] (at 50.0 µM).

The record behind these values is PubChem BioAssay (NCI).
